LDHA inh: qHTS assay for inhibitors of human lactate dehydrogenase | 480,000 compounds, 0.15% hits | activity change, % (values are at about 110 or 230 µM) | L-lactate dehydrogenase A chain (Homo sapiens), P00338 | purified LDHA, NADH/diaphorase-resazurin fluorescence; hits give low values; in the data active means activity change below about -30%; inconclusive means mostly about -25% to -30%;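 further: plate controls were DMSO wells for no effect and wells without enzyme for full effect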
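Resorufin fluorescence (ex540/em590), read at 0 and 20 min after diaphorase/resazurin addition, reports the NADH left after a 5 min room-temperature reaction of 2 nM human LDH5 with 0.06 mM NADH and 0.2 mM pyruvate.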
ClpP mod: qHTS Assay for Activators of ClpP; ATP-dependent Clp protease proteolytic subunit (Bacillus subtilis (strain 168)), P80244; purified B. subtilis ClpP, FRET peptide cleavage, 20 min; Potency, µM (series often up to 57.5 µM), for inactives: at the highest dose activity change, negative = active; 340,000 compounds, 1.9% hits; AID 651965, 2013; active means well fitted falling curve with a large enough effect; inconclusive means small, poorly fitted or top-dose-only effect; inactive means no such curve, though single readings can be large or run the other way; further: potency means the concentration at half of the fitted maximal effect; the source files actives as falling curves though it sought activators and does not explain the sign; nearly all actives have a fitted effect of over 65% in size
Target sequence (P80244 whole entry, looked up): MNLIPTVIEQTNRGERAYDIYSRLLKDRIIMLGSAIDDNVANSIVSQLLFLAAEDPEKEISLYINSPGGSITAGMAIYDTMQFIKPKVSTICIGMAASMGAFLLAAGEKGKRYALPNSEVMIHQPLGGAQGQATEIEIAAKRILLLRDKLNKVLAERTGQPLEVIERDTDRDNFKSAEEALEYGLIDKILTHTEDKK
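Buffer: 100 mM Tris/HCl pH8, 100 mM KCl, 0.05% low protease BSA, 2.5% glycerol, 0.01% Tween-20. ClpP 10 microg/mL final; 20 min RT; delta FRET normalized to ADEP and DMSO controls.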
GLP1R inv ag: qHTS of GLP-1 Receptor Inverse Agonists (Inhibition Mode); Potency, µM (series often up to 38.3 µM), without a hit: at the highest dose activity change, negative = inhibition, hits mostly inhibitors; Glucagon-like peptide 1 receptor (Homo sapiens), P43220; HEK293 GLP-1R CRE-luciferase, luminescence, 24 h; GLP-1R form is constitutively active; 410,000 compounds, 1.6% hits; further: potency means the concentration at half of the fitted maximal effect; on the % scale 0 is the no-effect control and ±100 the full control effect; nearly all actives have a fitted effect of over 55% in size
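qHTS in 1536-well format: reporter HEK293 cells expressing constitutive GLP-1R activity in DMEM + 10% Nu serum, 24 hr with compounds at 37 deg C, luminescence read after 12 min with detection reagent.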
GLP-1R agonist: qHTS of GLP-1 Receptor Agonists; Glucagon-like peptide 1 receptor (Homo sapiens), P43220; HEK293 GLP-1R CRE-luciferase, luminescence, 4-6 h; cells express a hypersensitive GLP-1R form; Potency, µM (top dose mostly 45.6 µM), inactives show top-dose activation, actives largely listed as activators; 380,000 compounds, 0.007% hits; AID 624172, 2012; further: potency means the concentration at half of the fitted maximal effect; % of control where 0% means no effect
p53 reactivation: qHTS assay for re-activators of p53 using a Luc reporter | 320,000 compounds, 0.063% hits | Potency, µM (titrated, usually from 92.2 µM), for the others: top-dose activity change, positive = activation, most hits filed as activators | AID 504706, 2011 | H1299 p53-A138V BP100-luciferase reporter, luminescence, 24 h; further: potency means the concentration at half of the fitted maximal effect; % of control where 0% means no effect; nearly all actives have a fitted effect of over 45% in size
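p53-null H1299 cells stably carrying temperature-sensitive p53-A138V and a BP100-luciferase reporter were pinned with compounds (4-point, 1:5 series) and held 24 hrs at 37 deg C. Luminescence was read 10 min after detection reagent.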
GLP1R cytotox: qHTS of GLP-1 Receptor Inverse Agonists: Cytotox Screen | HEK293 cAMP-luciferase reporter cells, luminescence, 24 h | Potency, µM (top dose mostly 38.3 µM), without a hit: at the highest dose activity change, negative = inhibition, hits mostly inhibitors | 410,000 compounds, 0.13% hits;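 further: loss of luciferase light is scored as toxicity; potency means the concentration at half of the fitted maximal effect; on the % scale 0 is the no-effect control and ±100 the full control effect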
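Luminescence readout: signal drop marks cytotoxicity. Plated cells grew 12 h at 37 °C, 5% CO2, received 23 nL compound for 24 h, then got luciferase reagent, read after 12 min at RT.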
Active calls of the source: *; ? = inconclusive; . = no result given. Most compounds without a hit are left out; they make up all but 2.9% or so of the library. Unless noted, the call rests on the fitted dose curve; in most records, active means well fitted curve in the direction sought with a large enough effect; inconclusive means small, poorly fitted or top-dose-only effect, or another doubt; inactive means no such curve, though single readings can be large; an effect the other way counts as inactive or inconclusive.

SMILES | LDHA inh | ClpP mod | GLP1R inv ag | GLP-1R agonist | p53 reactivation | GLP1R cytotox
CC(C)C(NC(=O)c1ccc(C(C)(C)C)cc1)C(=O)N1CCCC1 (centres undefined) | 1 | . | -22% | 11% | 8% | 0%
CCCCc1cc(=O)oc2cc(OCC(=O)NCc3ccc(S(N)(=O)=O)cc3)ccc12 | -4 | . | . | . | . | .
Nc1nonc1-c1noc(N2CCOCC2)n1 | -3 | -2% | 21% | 1% | ? | -14%
Cc1cc(C)cc(NS(=O)(=O)c2ccc(-c3cc(C)no3)cc2)c1 | 2 | 1% | 3.5µM* | . | . | -22%
O=C(COc1ccc(Br)cc1)OCCN1CCCCC1 | 0 | -1% | 9% | -2% | -8% | -2%
Cc1ccc(CSc2cn(CC(=O)N3CCCCC3)c3ccccc23)cc1 | -2 | -4% | 10µM* | . | . | 0%
c1ccc(-c2ccc(-c3nc(-c4cccnc4)no3)cc2)cc1 | -10 | 14µM* | 13% | 8% | 36% | 15%
C[C@H]1CN([C@@H](C)CO)C(=O)Cc2cc(NC(=O)CCC(F)(F)F)ccc2O[C@H]1CN(C)Cc1ccc(C(F)(F)F)cc1 | 1 | 0% | 10µM* | -3% | 10% | -11%
CCOc1ccc(NS(=O)(=O)c2ccc(C(=O)NCc3ccccn3)cc2)cc1 | -1 | -1% | 12% | 16% | -1% | 9%
O=[N+]([O-])c1cn(-c2nc(-c3ccco3)cc(C(F)(F)F)n2)cn1 | -9 | -4% | 4% | -5% | 8% | -2%
COc1cccc(-c2ccc(-c3noc(-c4cccs4)n3)c(OC)n2)c1 | -38* | ? | 6% | -8% | 16% | -7%
O=C(CCn1c(=O)c2sccc2n(Cc2cc(=O)n3ccccc3n2)c1=O)NCc1ccco1 | -1 | 28µM* | 1% | 4% | -2% | -14%
Cc1ccc2c(c1)c1c(n2CC(O)CN2CCC(C)CC2)CCCC1 (centres undefined) | 1 | -9% | 5.6µM* | -3% | 1% | ?
Cc1ccc(OCC(=O)Nc2ccc3oc(=O)ccc3c2)cc1 | -12 | . | 22% | 13% | 1% | 0%
Cc1ccccc1C(=O)N1CCC2CC1c1cc(Cl)ccc12 (centres undefined) | 2 | -1% | ? | -4% | . | -1%
Cn1ncc2c(Nc3cccc(Cl)c3)nc(Nc3cccc(Cl)c3)nc21 | -2 | . | 11µM* | 6% | -1% | -29%
COC(=O)c1sccc1NC(=O)CSc1ccccc1NS(=O)(=O)c1ccccc1Cl | -1 | 1% | ? | 9% | -4% | -2%
CCN(C(=O)COc1ccc(C)nc1[N+](=O)[O-])C1CCS(=O)(=O)C1 (centres undefined) | -7 | 10µM* | 15% | 12% | 8% | -3%
Cc1cc(C(=O)COC(=O)Cc2n[nH]c(=O)c3ccccc23)c(C)n1C1CC1 | -11 | . | . | . | . | .
CCCCN(C(=O)c1cccc2c(=O)c(C)c(-c3ccccc3)oc12)c1ccccc1 | 2 | 0% | 10µM* | -6% | -9% | -16%
Cc1nnc2sc(SCC(=O)Nc3ccc(Br)cc3)nn2c1=O | -5 | 25µM* | -7% | 3% | -1% | -26%
Cc1cc(C)cc(Oc2coc3c(CN(C)C)c(O)ccc3c2=O)c1 | -3 | 0% | 0% | 5% | 3% | -1%
COc1ccccc1NC(=O)C(C)N(C)CC(=O)Nc1cccc2ccccc12 (centres undefined) | 3 | -29% | -21% | 0% | -9% | -1%
CCC(=O)N1c2nc(C(C)C)nn2C2(CCCCC2)[C@@H]2CCCC[C@@H]21 | -3 | 0% | 10% | . | . | -2%
O=C(CCC(=O)c1ccc(Cl)cc1)NCc1ccccc1 | -5 | -2% | -8% | 9% | 0% | 0%
Cc1ccc(C(=O)CN(CCC(=O)O)C(=O)c2ccncc2)cc1 | 0 | 2% | 3% | 6% | 14% | -21%
Cc1cc(Nc2cccc(Cl)c2)nc2ccc(NC(=O)c3ccc(F)cc3Cl)cc12 | -6 | 28µM* | ? | -13% | . | -25%

Assay outcomes: PubChem, National Center for Advancing Translational Sciences (NCATS)
